SMILES strings stand for the structures. Results filed as inconclusive are left out. Values without a mark were called inactive. Calls of active or inactive are those of the source. Calls follow the shape of the dose curve; as a rule, active = well fitted activation curve with a large enough effect in the repeat runs; inconclusive = weak or mixed curves; inactive = flat fitted curve, though single readings scatter.
% is scaled to controls: 0 for no effect and ±100 for the full control effect.

A short description of this assay: Caspase-3/7 induction in HepG2 cells by small molecules, qHTS assay (AID 1346978). Also: nearly all actives have a fitted effect of over 15% in size. Conditions: HepG2 caspase-3/7 activation, Caspase-Glo luminescence, 17 h; series mostly up to 92.4 µM. The source says:
National Center for Advancing Translational Sciences [NCATS] NIH Chemical Genomics Center [NCGC] U.S. Environmental Protection Agency [EPA] National Institutes of Environmental Health Sciences [NIEHS] National Toxicology Program [NTP] Assay overview: Apoptosis is a process of programmed cell death and plays a central role in the development of multicellular organisms. It is a highly regulated process and induces cell death by activating caspases, which are the members of cysteine aspartic acid-specific protease (caspase) family. Caspases involved in apoptosis are classified by their mechanism of action as initiator caspases (caspase-2, -8, -9 and -10) and executioner caspases (caspase-3, -6, and -7). Inhibition of apoptosis results in number of cancers, autoimmune diseases, inflammatory diseases and viral infection. To identify small molecule compounds that induce apoptosis, a homogeneous, luminescent Caspase-Glo 3/7 assay was used. Wild type HepG2 cells were used to screen Tox21 libraries for identifying caspase-3/7 activity inducers.
Assay Protocol Summary: HepG2 cells were dispensed at 2,000 per well in 5uL of culture medium into white solid bottom 1536-well plates (Corning Life Sciences, Corning, NY) using a Multidrop Combi (Thermo Scientific, Waltham, MA) dispenser. The assay plates were incubated at 37 C and 5% CO2 for 5hr, and then 23nL of compounds dissolved in DMSO and positive control were transferred using a Pintool station (Wako, San Diego, CA). The assay plates were incubated at 37C and 5% CO2 for 17hr. For caspase-3/7 activity read, 4uL of Caspase-Glo 3/7 reagent (Promega Corporation, Madison, WI) was added to each well of the assay plates using Flying Reagent Dispenser (FRD, Aurora Discovery, San Diego, CA) and incubated the assay plates at room temperature for 30min. The luminescence signal was quantified using a ViewLux plate reader (Perkin Elmer, Shelton, CT).
(In qHTS, concentration-response curves come from the screen itself.)
Consider `CN(C)CCN(C)CCN(C)C`, for which the compound was called inactive.
With `O=C1NC(=O)C2CC=CCC12` (stereo not given), the call was inactive.
The same measure, in the same setting: the result for `C=C(C)C(=O)OCC(O)CO` (stereo not given) reads “inactive”.
`C[N+](C)(CCOc1ccccc1)Cc1cccs1`: the result was inactive.
With `N[C@@H](CCC(=O)O)C(=O)O`, the call was inactive.
As to `[Ca+2]`, the call was inactive.
Still for that read-out and setting: next, `CCN1CCOCC1`: “inactive”; `O=CN(CCO)CCO`: “inactive”.
On to `CN1CCN(c2cc3c(nn2)Oc2ccccc2N3C)CC1`, for which the caspase activation is -12.1% [at 19 µM].
For the compound `O=C(CO)[C@@H](O)[C@H](O)[C@H](O)CO`, the outcome was inactive.
The same measure, in the same setting: the result for `CCOC(=O)c1cnc2c(cnn2CC)c1NN=C(C)C` reads “inactive”; that for `CC/C=C\CCOC(C)OCC` (stereo not given), “inactive”.
As to `O=C1CCCCCCCCCCCCCCO1`, the outcome was inactive.
Same read-out and setting: next, `CC(=O)C1CCCCC1=O` (stereo not given): “inactive”; `COc1ccc2cc1Oc1cc3c(cc1OC)CC[N+](C)(C)[C@H]3Cc1ccc(cc1)Oc1c(OC)c(OC)cc3c1[C@@H](C2)[N+](C)(C)CC3`: “inactive”; `CN(C)CCCCCCN(C)C`: “inactive”.
On the same count and under the same terms, next, `COCCOCC(OC)OC`: “inactive”; `CCOC(=O)C(=O)CCCCCCl`: “inactive”; `NC(=O)N[C@@H](CCC(=O)O)C(=O)O`: “inactive”.
With `C=C(C)C(=O)OCCOCCOCCOCCOC(=O)C(=C)C`, the outcome was inactive.
With `CC(C)(CCC(=O)O)C(=O)O`, the result was inactive.
`CCOC(=O)CCC(=O)OCC`: the compound was classed as inactive.
Same read-out and setting: the result for `CC(=O)c1ccc2ccccc2c1` reads “inactive”.
Same read-out and setting: next, `C[C@H]1[C@H](NC(=O)/C(=N/OC(C)(C)C(=O)O)c2csc(N)n2)C(=O)N1S(=O)(=O)O` (stereo in doubt): “inactive”; `Cc1onc(-c2c(Cl)cccc2Cl)c1C(=O)Cl`: “inactive”.
Still for that read-out and setting: the result for `CC1=CC(=O)[C@H]2C[C@@H]1C2(C)C` reads “inactive”.
In the case of `C=COCC1CCC(COC=C)CC1` (stereo not given), the compound was called inactive.
On the same count and under the same terms, next, `Nc1ccncc1N`: “inactive”; `COc1cc(-c2ccc(=O)[nH]n2)ccc1OC(F)F`: “inactive”; `CC1(C)[C@@H]2CC[C@@]1(C)[C@H](O)C2`: “inactive”.
`COc1cccc(OC)c1C(=O)N[C@@H]1C(=O)N2[C@@H]1SC(C)(C)[C@@H]2C(=O)O`: the call was inactive.
On the same count and under the same terms, the result for `O=C(c1ccccc1O)c1ccccc1O` reads “inactive”.
Take `CO[C@@]1(NC(=O)C(C(=O)O)c2ccc(O)cc2)C(=O)N2C(C(=O)O)=C(CSc3nnnn3C)CO[C@@H]21` (stereo not given in full): the outcome was inactive.
As for `CC(C)=CCC/C(C)=C/C#N`, the result was inactive.
Same read-out and setting: next, `CC(C)CC(C)(N)C#N` (stereo not given): “inactive”.
The same measure, in the same setting: next, `CC(C)(C)C(=O)c1ccccc1`: “inactive”; `CCCCCC(C)N` (stereo not given): “inactive”; `C[C@@H]1C[C@H]2[C@@H]3C[C@H](F)C4=CC(=O)C(Cl)=C[C@]4(C)[C@@]3(F)[C@@H](O)C[C@]2(C)[C@@]1(O)C(=O)CO`: “inactive”.
Same read-out and setting: next, `N[C@H](C(=O)O)[C@@H](O)c1ccc(O)c(O)c1`: “inactive”; `CC(=O)c1ccccc1[N+](=O)[O-]`: “inactive”.

(Values after PubChem BioAssay (Tox21).)
